Most compounds without a hit are left out; they make up all but 19% or so of the library.
HT1080 IDH1KD tx = toxicity to HT-1080 IDH1 knockdown cells (counter line); HT-1080 IDH1 knockdown viability, ATP luminescence, 48 h; Potency, µM (highest dose often 46.1 µM), for the others: top-dose activity, negative = toxicity, most hits filed as cytotoxic; 2% of 360,000 active;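 further: potency means the concentration at half of the fitted maximal effect; 0% = DMSO wells and -100% = cell-free medium wells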
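HT-1080-IDH1KD cells (IDH1 knocked down), 750/well in RPMI with 5% FBS, treated with compound 48 h at 37 degrees C. Viability by CellTiter-Glo luminescence, normalised to DMSO and no-cell wells; concentration-response curves classed.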
HT1080NT lethal = kills 2HG-producing HT-1080-NT fibrosarcoma cells. HT-1080-NT fibrosarcoma viability, CellTiter-Glo ATP luminescence, 48 h. Potency, µM (series often up to 46.1 µM), inactives show at the top dose activity, negative = less viability, most hits filed as cytotoxic. 1.6% of 360,000 active;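 further: NT is the 2HG producing partner of a matched IDH1 knockdown line; potency means the concentration at half of the fitted maximal effect; 0% = DMSO-treated cells and -100% = media-only wells without cells; nearly all actives have a fitted effect of over 55% in size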
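Fibrosarcoma NT cells, 750 per well in 5% FBS RPMI, were exposed to compound for 48 hours. Viability: CellTiter-Glo luminescence.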
DT40 TDP1 CPT = growth inhibition of DT40 Tdp1-/-;hTDP1 cells with camptothecin (screen for TDP1 inhibitors) | chicken DT40 Tdp1-/-;hTDP1 cells + 20 nM CPT, ATP luminescence, 48 h | Potency, µM (top dose mostly 46.2 µM), for the others: top-dose activity change, negative = growth inhibition, most hits filed as inhibitors | 12% of 420,000 active | AID 686979; further: potency means the concentration at half of the fitted maximal effect; nearly all actives have a fitted effect of over 55% in size
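Cell growth measured by CellTiter-Glo luminescence after a minimum 48 h, 37 C compound exposure with 20 nM CPT in Tdp1-knockout DT40 cells stably expressing hTDP1, seeded 400/well; qHTS titration format.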
DT40 TDP1 no CPT = qHTS for Inhibitors of human tyrosyl-DNA phosphodiesterase 1 (TDP1): qHTS in cells in absence of CPT | DT40 Tdp1-/- hTDP1 cells, no CPT, ATP luminescence, 48 h | Potency, µM (top dose mostly 46.2 µM), for the others: top-dose activity change, negative = growth inhibition, most hits filed as inhibitors | 15% of 420,000 active; further: potency means the concentration at half of the fitted maximal effect; nearly all actives have a fitted effect of over 55% in size
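No-CPT arm: Tdp1-/-;hTDP1 DT40 cells (400/well) plus compounds, incubated ≥48 hr at 37 °C. Readout CellTiter-Glo luminescence.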
IL1B secr inh = inflammasome signaling inhibition, IL-1 beta readout; activity change, % at 57.5 µM; THP-1 LPS/ATP IL-1B secretion, AlphaLISA, 16 h; stronger effect = lower value; 4.7% of 360,000 active; in the data active means activity change below about -50%; inconclusive means mostly about -30% to -49%
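Secreted IL-1B measured by AlphaLISA bead assay after 16 h compound exposure of THP-1 cells; compounds (final up to 57.5 uM) added 1 h before LPS (250 ng/mL) and ATP (1.25 mM) stimulation; lower signal means less secretion.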
Starred values were filed as active, the others as inactive; u = inconclusive; x = no result given; [ ] = dose if it differs, or a comment. Unless noted, the call rests on the fitted dose curve; in most records, active means well fitted curve in the direction sought with a large enough effect; inconclusive means small, poorly fitted or top-dose-only effect, or another doubt; inactive means no such curve, though single readings can be large; an effect the other way counts as inactive or inconclusive. Unless noted, on the % scale 0 is the no-effect control and ±100 the full control effect.

SMILES	HT1080 IDH1KD tx	HT1080NT lethal	DT40 TDP1 CPT	DT40 TDP1 no CPT	IL1B secr inh
C/C(=N/NC(=O)c1ccoc1C)c1ccc(N2CCOCC2)cc1	18%	30%	-3%	-17%	-4
CCCOCC(O)CC(Cc1ccccc1)C(=O)NN (configuration not stated)	6%	5%	-4%	5%	9
CC(=O)c1cccc(NC(=S)NCCc2ccc(Cl)cc2)c1	0%	-3%	u	18µM*	-92*
Cc1ccc(CNC(=O)CNC(=S)N(Cc2ccccc2)Cc2cccnc2)cc1	-14%	-17%	u	26µM*	u
FC(F)C(F)(F)Oc1cccc(Nc2nccn3c(-c4ccc5ccccc5c4)cnc23)c1	u	-20%	u	23µM*	32
CN(C)c1ccc(CNC(=O)Cc2ccc(NC(=O)N3CCCCc4ccccc43)cc2)cc1	x	x	u	21µM*	x
O=C(CCC1CCCCC1)Nc1nncs1	-11%	0%	-10%	-20%	-24
Nc1[nH]ncc1-c1ccccc1	5%	14%	u	-6%	-16
O=C(NCC1CCCO1)c1cc(-c2ccc(F)cc2)no1 (configuration not stated)	-1%	7%	u	u	18
CCCCN(C)C(=O)Cn1c(SCC(=O)Nc2ccc(C)c(C)c2)nc2ccccc21	x	x	u	13µM*	x
CCc1nc2c(OCc3ccc(C(=O)OC)cc3)cccn2c1N(C)C(=O)c1ccc(OC)cc1	-12%	-2%	u	u	4
Cc1cc2nc(-c3cccc(Br)c3)c(Cc3ccccc3)n2c(C)c1Br	u	u	16µM*	u	60
CCOc1ccccc1NC(=O)C(OC(=O)c1ccc(NC(=O)CC#N)cc1)c1ccccc1 (configuration not stated)	-14%	-7%	-26%	u	-6
COc1cccc(CC(=O)NCc2ccc3c(c2)CCN3C(C)=O)c1	x	x	-10%	-26%	x
O=C(C1CCCN(c2ncnc3c2nc2n3CCCCC2)C1)N1CCN(c2cccc(Cl)c2)CC1 (configuration not stated)	u	u	23µM*	18µM*	u
Cc1cc(C(=O)NNC(=S)NC2CCCCC2)cs1	-3%	2%	u	u	2
CCCCC(=O)N/N=C/c1ccc(Sc2cccc3cccnc23)o1	u	u	u	23µM*	-19
CCOc1ccccc1-n1nnnc1SCC(=O)N1CCCC1=O	-1%	9%	-21%	2%	24
O=C(Nc1ccccc1C(=O)N1CCCC1)c1ccc(Cl)c([N+](=O)[O-])c1	-5%	-15%	-22%	u	u
CC(C)(CNC(=O)c1cnn(-c2nccc(-c3cc4ccccc4o3)n2)c1C1CC1)N1CCOCC1	x	x	-8%[9.04 µM]	-4%	x
CC(C)(C)c1cc(C(=O)NCCN2CCCC2)cc(C(C)(C)C)c1	u	-16%	u	u	u
C#Cc1ccccc1OCCCN1CCC(C(O)(c2ccccc2)c2ccccc2)CC1	16µM*	16µM*	9.2µM*	8.2µM*	0
O=C(Nc1ccc2c(c1)OCCO2)C(c1ccccc1F)n1c(=O)c(-c2cc3ccccc3[nH]2)nc2ccccc21 (configuration not stated)	u	u	15µM*	18µM*	-8
Cc1cccc(-c2nnc(-c3cccc(NC(=O)Cc4cccs4)c3)o2)c1	u	u	18µM*	15µM*	u
O=C(NCC1CCN(Cc2ccccc2F)CC1)Nc1cccc(Br)c1	u	u	u	16µM*	-84*
SMILES	HT1080 IDH1KD tx	HT1080NT lethal	DT40 TDP1 CPT	DT40 TDP1 no CPT	IL1B secr inh
CCOc1ccc(N(CC(=O)Nc2ccc(OC)cc2)S(=O)(=O)c2c(C)noc2C)cc1	-3%	0%	-22%	u	34
FC(F)(F)c1ccccc1-c1nc(NCc2cccnc2)c2ccccc2n1	x	x	-16%	-7%	x
Cc1cc(C)nc(N/N=C/c2cccc(Cl)c2)n1	-1%	-1%	-20%	-22%	24
OC(c1cc(-c2ccc(Cl)cc2)nc2ccccc12)C1CCCCN1 (configuration not stated)	-8%	u	23µM*	26µM*	-78*
COc1ccc(Br)cc1CNC(=O)CCC(=O)N1CCSc2ccccc21	4%	13%	u	21µM*	-8
Cc1c(C(=O)NCC2COc3ccccc3O2)oc2ccc(S(=O)(=O)N(C)C3CCCCC3)cc12 (configuration not stated)	-1%	-17%	u	15µM*	-9
O=C(Nc1ccc(O)cc1)C1CC=CCC1 (configuration not stated)	-1%	3%	u	u	-11
CN(Cc1c(F)cccc1Cl)C(=O)c1cccc(S(=O)(=O)NCc2ccccc2)c1	2%	7%	23µM*	18µM*	-23
O=C(N/N=C/c1ccc(-c2cccc([N+](=O)[O-])c2)o1)c1ccc([N+](=O)[O-])cc1	-11%	-4%	u	16µM*	-51*
COc1ccc(-n2c(=O)c3c4c(sc3n(Cc3ccccc3Cl)c2=O)CCC4)c(OC)c1	x	x	u	21µM*	x
COc1ccccc1CNc1nc(NCCOc2ccccc2Cl)c2sccc2n1	u	23µM*	10µM*	12µM*	-86*
CCCOC(=O)c1cccc(Nc2nc(-c3cccnc3)nc3ccccc23)c1	u	26µM*	9.2µM*	3.3µM*	-98*
O=C(CN1C(=O)NC2(CCCC2)C1=O)NCCc1ccccc1	-2%	1%	-3%	22%	0
COc1ccc(C(=O)/C=C/c2ccsc2)cc1CSCC(=O)O	-2%	-8%	9.2µM*	12µM*	-69*
Cc1ccc2nc(-c3cccc(Br)c3)c(Cc3ccccn3)n2c1	u	-28%	21µM*	u	-9
CC1CCCN(C(=O)COC(=O)c2ccc3[nH]c4c(c3c2)CCCC4)C1 (configuration not stated)	-18%	-11%	u	23µM*	-9
CCc1ccc(C(=O)OCC(=O)Nc2c(C)n(C)n(-c3ccccc3)c2=O)cc1	1%	-5%	-7%	-2%	-28
O=C(c1ccc(N2C(=O)C3C4c5ccccc5C(c5ccccc54)C3C2=O)cc1)N1CCOCC1 (configuration not stated)	1%	-4%	2%	-19%	17
COc1ccc(-c2cn3ccccc3n2)cc1OC	u	u	u	u	22
CN(C)CCNC(=O)C(=O)NCC1CCCN1S(=O)(=O)c1cccs1 (configuration not stated)	12%	16%	-17%	-20%	-6
CN(C)c1ccnc(-c2ccccc2C(F)(F)F)n1	x	x	-25%	u	x
COC(=O)c1cc2oc3ccccc3c2n1Cc1nc(-c2cccc(Cl)c2)oc1C	x	x	-12%	-4%	x
